According to the supplement of paper PMC9399229:
“And” between values parts separate entries of the source, which are not always exact repeats. Equal entries are not always repeated. Structures can show the parent of a compound that is named as a salt. ± gives the standard deviation of the averaged measurements. Whole data set: some 1,900 compounds, median “relative cell viability (CellTiter-Glo), compound alone” near 1, cut for the lowest 2% near 0.16. This is one part of a sample in which the lowest values are shown more often than they occur.

Tested on: Hep3B
Assay: relative cell viability (CellTiter-Glo), compound alone (fraction); higher = more viable cells (less growth inhibition)
Settings: cabozantinib 0 µM; 4 days

SMILES | relative cell viability
CC(C)c1ccc(NC(=O)Cn2cnc3c2c(=O)n(C)c(=O)n3C)cc1 | 1.02 ± 0.041
Cc1ccc(C(=O)N(CCCN)[C@@H](c2oc3cc(Cl)ccc3c(=O)c2Cc2ccccc2)C(C)C)cc1 | 0.245 ± 0.0053
CC1=C(C(=O)Nc2cc3cn[nH]c3cc2F)C(c2ccc(C(F)(F)F)cc2)CC(=O)N1 (stereo not drawn) | 1.3 ± 0.16
CN(C)C(=S)NN=C(c1ccccn1)c1ccccn1 | 0.265 ± 0.025
C/C(=N\NC(=S)N1CCC1)c1ccccn1 | 0.0813 ± 0.0087
CCN(CC)C(=S)SSC(=S)N(CC)CC [Disulfiram] | 0.134 ± 0.012
CN1CCN(c2ccc(OC(F)(F)F)c(Nc3ncc4c(n3)-c3c(c(C(N)=O)nn3CCO)CC4)c2)CC1 | 0.48 ± 0.02
O=C(N/N=C/c1ccc(O)c(O)c1)c1cc2ccccc2cc1O [Dynasore] | 0.932 ± 0.05
Cc1nc2c([nH]1)-c1ccccc1N(C(=O)c1ccc(NC(=O)c3ccccc3-c3ccccc3)cc1)CC2 [Conivaptan HCl] | 1.12 ± 0.15
C[C@@H](O[C@H]1OCCN(Cc2nn(P(=O)(O)O)c(=O)[nH]2)[C@H]1c1ccc(F)cc1)c1cc(C(F)(F)F)cc(C(F)(F)F)c1 [Fosaprepitant dimeglumine salt] | 1.04 ± 0.1
O=C(O)C1=CO[C@@H](O[C@@H]2O[C@H](CO)[C@@H](O)[C@H](O)[C@H]2O)[C@@H]2C(CO)=CC[C@H]12 [Geniposidic acid] | 1.04 ± 0.16
COc1cc(N2CCC(N)CC2)ccc1Nc1ncc(Cl)c(-c2c[nH]c3ccccc23)n1 | 0.138 ± 0.00027
CNC(=O)c1ccccc1Nc1nc(Nc2ccc(N3CCOCC3)cc2OC)ncc1Cl | 0.273 ± 0.0076
CCOc1cc(N2CCC(O)CC2)ccc1Nc1ncc2c(n1)N(C)c1ccccc1C(=O)N2C | 1.14 ± 0.05
Nc1ncnc2c1C(=O)N(c1ccc([C@H]3CC[C@H](CC(=O)O)CC3)cc1)CCO2 | 1.289 ± 0.0053
CC(C)C[C@H](NP(=O)(O)O[C@@H]1O[C@@H](C)[C@H](O)[C@@H](O)[C@H]1O)C(=O)N[C@@H](Cc1c[nH]c2ccccc12)C(=O)O [Phosphoramidon Disodium Salt] | 1.169 ± 0.0058
Cn1nnc2c(C(N)=O)ncn2c1=O [Temozolomide] | 1.25 ± 0.15
Cc1cc(N2CCOCC2)ccc1Nc1nc(NC2CCCCC2)c2[nH]cnc2n1 | 0.971 ± 0.072
CC(C)(C)c1ccc(-c2nc3ccccc3[nH]2)cc1 | 0.591 ± 0.042
COc1cc2c(c(OC)c1OC)-c1c(cc3c(c1OC)OCO3)CC(C)C(C)C2 (stereo not drawn) [Schisandrin B (Sch B)] | 0.988 ± 0.053
Nc1ccc2ncnc(NCCc3ccc(Oc4ccccc4)cc3)c2c1 | 1.22 ± 0.066
Cn1nnc(-c2ccc3c(c2)[nH]c2nc(Cc4ccccc4)nc(NC4CCC(N)CC4)c23)n1 (stereo not drawn) | 0.194 ± 0.0028

SMILES | relative cell viability
CN(C)CCC[C@@]1(c2ccc(F)cc2)OCc2cc(C#N)ccc21 [Escitalopram Oxalate] | 1.13 ± 0.13
N#CSc1cc(SC#N)c(N)nc1N | 1.061 ± 0.0035
CCOC(=O)c1ccc(N2NC(=O)C(=Cc3ccc([N+](=O)[O-])o3)C2=O)cc1 | 0.977 ± 0.14
Cn1cc(-c2ccc3c(c2)CCN3C(=O)Cc2cccc(C(F)(F)F)c2)c2c(N)ncnc21 | 1.34 ± 0.066
CC(C)(C)c1cc(C(=O)C(C#N)=NNc2cccc(Cl)c2)no1 | 1.11 ± 0.17
O=C(NC1CCNCC1)c1n[nH]cc1NC(=O)c1c(Cl)cccc1Cl | 0.157 and 0.162
O=C(NC1CCOCC1)c1ccc(-c2cc(-c3c[nH]nc3-c3ccccn3)ccn2)cc1 | 1.23 ± 0.2
CC(=O)OCOC(=O)CN(CC(=O)OCOC(C)=O)c1ccccc1OCCOc1ccccc1N(CC(=O)OCOC(C)=O)CC(=O)OCOC(C)=O | 1.12 ± 0.016
CNC(=O)[C@@H](c1ccccc1)N1CCc2cc(OC)c(OC)cc2[C@@H]1CCc1ccc(C(F)(F)F)cc1 [Almorexant HCl] | 1.19 ± 0.11
Cc1c(N(C)C)c(=O)n(-c2ccccc2)n1C [Amidopyrine] | 1.07 ± 0.062
COc1ccc2c(Oc3ccc(NC(=O)c4c(C)n(CC(C)(C)O)n(-c5ccccc5)c4=O)nc3)ccnc2c1 | 1.16 ± 0.024
O=C(NNc1nc2cc(F)ccc2n2cccc12)c1cnccn1 | 0.383 ± 0.013
C=C1C(=O)[C@]23[C@H](O)[C@H]1CC[C@H]2[C@@]12CO[C@]3(O)[C@@H](O)[C@@H]1C(C)(C)CC[C@@H]2O [Oridonin] | 0.9649 ± 0.0085
CCS(=O)(=O)N1CC(CC#N)(n2cc(-c3ncnc4[nH]ccc34)cn2)C1 | 0.983 ± 0.088
CO[C@H]1/C=C\C=C(/C)C(=O)NC2=CC(=O)C(NCCN(C)C)=C(C[C@@H](C)C[C@H](OC)[C@H](O)[C@@H](C)/C=C(\C)[C@@H]1OC(N)=O)C2=O [17-DMAG (Alvespimycin) HCl] | 0.267 ± 0.043
CN1CC[C@H](c2c(O)cc(O)c3c(=O)cc(-c4ccccc4Cl)oc23)[C@H](O)C1 [Flavopiridol (Alvocidib)] | 0.143 ± 0.043
CN1CC[C@H](c2c(O)cc(O)c3c(=O)cc(-c4ccccc4Cl)oc23)[C@H](O)C1 [Flavopiridol HCl] | 0.183 ± 0.015
CC(=O)N1c2ccc(-c3ccc(C(=O)O)cc3)cc2[C@H](Nc2ccc(Cl)cc2)C[C@@H]1C | 0.698 ± 0.027
N#Cc1c(NC(=O)c2cccc3ccccc23)sc2c1CCCC2 [JNK Inhibitor IX] | 1.1 ± 0.056
Cc1cc2c(cc1CC(=O)c1sccc1S(=O)(=O)Nc1onc(C)c1Cl)OCO2 [Sitaxentan sodium] | 1.18 ± 0.062
COc1cc(OC)c2c(=O)[nH]c(-c3cc(C)c(OCCO)c(C)c3)nc2c1 | 0.805 ± 0.0086
